PubChem BioAssay (Tox21)
Inconclusive results are not listed. Where a call stands in place of a potency, no number is given. The source holds several records for some structures; these can differ, active in one and inactive in another. The source made the active and inactive calls. Calls follow the shape of the full dose curve.

Key:
[1] = target: Acetylcholinesterase (Homo sapiens) (UniProt P22303); test: Acetylcholinesterase (AChE) small molecule antagonists: colormetric cell-based qHTS assay (AID 1347395); also: nearly all actives have a fitted effect of over 30% in size; also: potency is read from the fitted curve at half-maximal effect
Sequence of Acetylcholinesterase (Homo sapiens) (P22303 whole entry, looked up): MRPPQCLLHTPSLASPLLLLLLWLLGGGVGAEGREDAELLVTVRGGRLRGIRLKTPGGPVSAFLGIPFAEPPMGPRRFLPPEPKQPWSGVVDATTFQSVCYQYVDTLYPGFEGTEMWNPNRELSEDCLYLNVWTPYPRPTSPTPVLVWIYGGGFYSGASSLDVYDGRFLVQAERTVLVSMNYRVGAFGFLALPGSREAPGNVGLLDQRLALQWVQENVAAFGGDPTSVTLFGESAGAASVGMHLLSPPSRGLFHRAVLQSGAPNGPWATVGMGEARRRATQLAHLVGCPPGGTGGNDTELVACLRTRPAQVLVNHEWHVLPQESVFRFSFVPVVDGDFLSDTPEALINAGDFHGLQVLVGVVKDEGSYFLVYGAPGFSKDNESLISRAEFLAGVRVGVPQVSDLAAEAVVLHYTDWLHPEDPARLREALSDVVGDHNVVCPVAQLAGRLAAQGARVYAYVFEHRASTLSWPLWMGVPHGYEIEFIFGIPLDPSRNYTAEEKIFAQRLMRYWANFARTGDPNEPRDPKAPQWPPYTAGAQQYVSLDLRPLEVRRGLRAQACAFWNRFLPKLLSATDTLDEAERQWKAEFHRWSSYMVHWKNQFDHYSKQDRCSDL
Outline: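 SH-SY5Y cells; cpd 30 min 37 C; + DTNB/acetylthiocholine, 90 min 37 C; colorimetric thiocholine read; qHTS.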

[2] = target: Acetylcholinesterase (Homo sapiens) (UniProt P22303); test: Acetylcholinesterase (AChE) small molecule antagonists: enzyme-based qHTS assay (AID 1347397); conditions: Potency: AChE enzyme activity inhibition; outcome: AChE enzyme activity inhibition; also: nearly all actives have a fitted effect of over 55% in size
Outline: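 Recombinant human AChE (50 mU/mL) preincubated with compound 30 min at room temperature; acetylthiocholine plus DTNB then added, and thiocholine formation read colorimetrically after 10 min at room temperature. DMSO served as vehicle control.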

[3] = target: Acetylcholinesterase (Homo sapiens) (UniProt P22303); test: Acetylcholinesterase (AChE) small molecule antagonists: fluorescence cell-based qHTS assay (AID 1347398); conditions: Potency: AChE activity; outcome: AChE activity; also: nearly all actives have a fitted effect of over 50% in size; also: potency is read from the fitted curve at half-maximal effect
Outline: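 SH-SY5Y cells (2000/well), attached overnight, incubated with compound 30 min at 37 C. Acetylthiocholine plus Thiolite Green then added for 40 min at room temperature. Thiocholine fluorescence (Ex/Em 490/520 nm) reports cellular AChE activity.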

[4] = target: Acetylcholinesterase (Homo sapiens) (UniProt P22303); test: Acetylcholinesterase (AChE) small molecule antagonists: enzyme-based qHTS assay with human liver microsomes (AID 1347399); conditions: Potency: qHTS inhibition; outcome: qHTS inhibition; also: nearly all actives have a fitted effect of over 60% in size
Outline: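 Recombinant human AChE (50 mU/mL in the enzyme mix) and human liver microsomes (0.25 mg/mL final) were preincubated with compound and NADPH (0.25 mg/mL final) for 30 min at 37 C. Acetylthiocholine/DTNB was then added; thiocholine was read colorimetrically after 10 min at room temperature.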

Structure (SMILES)	Potency [1]	Potency [2]	Potency [3]	Potency [4]
CC(CC=O)c1ccccc1 (stereo not given)	inactive	inactive	inactive	inactive
O=C(Nc1cccc(Cl)c1)OCC#CCCl	inactive	inactive	inactive	inactive
CC1(C)S[C@@H]2[C@H](NC(=O)[C@H](N)c3ccccc3)C(=O)N2[C@H]1C(=O)O	inactive	inactive	inactive	inactive
O=C1O[C@H]([C@@H](O)CO)C(O)=C1O	inactive	inactive	inactive	inactive
CS(=O)(=O)c1ccc([C@@H](O)[C@@H](CO)NC(=O)C(Cl)Cl)cc1	inactive	inactive	inactive	inactive
C[C@](N)(Cc1ccc(O)c(O)c1)C(=O)O	inactive	inactive	inactive	inactive
CCCCNS(=O)(=O)c1ccccc1	inactive	inactive	inactive	inactive
O=C(Nc1ccccc1)c1cc(Cl)ccc1O	inactive	inactive	inactive	inactive
CCn1ccc(NS(=O)(=O)c2ccc(N)cc2)nc1=O	inactive	inactive	inactive	inactive
CCCCCCCC=O	inactive	inactive	inactive	inactive
Cc1c(C(=O)O)cccc1[N+](=O)[O-]	inactive	inactive	inactive	inactive
O=C(Nc1ccccc1)Nc1ccccc1	inactive	inactive	inactive	inactive
O=C(Nc1ncc([N+](=O)[O-])s1)c1cccs1	inactive	inactive	inactive	inactive
CCCCC(CC)COC(=O)COc1ccc(Cl)cc1Cl (stereo not given)	inactive	inactive	inactive	inactive
CC(=O)c1ccc(C)cc1	inactive	inactive	inactive	inactive
Cc1ccnc(NS(=O)(=O)c2ccc(N)cc2)n1	inactive	inactive	inactive	inactive
CC[C@H](NC(C)C)[C@H](O)c1ccc(O)c2[nH]c(=O)ccc12	inactive	inactive	inactive	inactive
CCC1CCC(CCC(=O)O)C1 (stereo not given)	inactive	inactive	inactive	inactive
CC(C)=CCC[C@@](C)(O)[C@H]1CC=C(C)CC1	inactive	inactive	inactive	inactive
CO[Si](CCCNCCN)(OC)OC	inactive	inactive	inactive	inactive

Structure (SMILES)	Potency [1]	Potency [2]	Potency [3]	Potency [4]
CCN1C=CN(C)C1C (stereo not given)	inactive	inactive	inactive	inactive
Nc1ccc2cc(S(=O)(=O)O)cc(O)c2c1	inactive	inactive	inactive	inactive
CCCCCCCCCCC1CO1 (stereo not given)	inactive	inactive	inactive	inactive
C=C(c1ccc(C(=O)O)cc1)c1cc2c(cc1C)C(C)(C)CCC2(C)C	inactive	inactive	inactive	inactive
CCCCCCCCCCCCCCCCN	inactive	inactive	inactive	inactive
O=S(=O)(O)CCO	inactive	inactive	inactive	inactive
CCOCCC(=O)OCC	inactive	inactive	inactive	inactive
O=Cc1cc2ccccc2o1	inactive	inactive	inactive	inactive
O=c1[nH]c(=O)n([C@H]2CCCO2)cc1F	inactive	inactive	inactive	inactive
CCCCCCCCC(=O)O	3.07 µM (active) and inactive	inactive	inactive	inactive
Oc1cccc(O)c1	inactive	inactive	inactive	inactive
Cc1cn([C@@H]2O[C@H](CO)[C@@H](O)[C@@H]2F)c(=O)[nH]c1=O	inactive	inactive	inactive	inactive
C[C@@H](O)[C@H]1C(=O)N2C(C(=O)O)=C(S[C@@H]3CN[C@H](C(=O)N(C)C)C3)[C@H](C)[C@H]12	inactive	inactive	inactive	inactive
CCC(C)(CCC(C)C)C(=O)[O-].CCC(C)(CCC(C)C)C(=O)[O-].[Zn+2] (stereo not given)	inactive	inactive	inactive	inactive
C[C@@H]1CCN(C(=O)[C@H](CCCN=C(N)N)NS(=O)(=O)c2cccc3c2NC[C@H](C)C3)[C@@H](C(=O)O)C1	inactive	inactive	inactive	inactive
O=C(Cn1ccnc1[N+](=O)[O-])NCc1ccccc1	inactive	inactive	inactive	inactive
C=CC(C)(CCC=C(C)C)OC(=O)/C=C/c1ccccc1 (stereo not given)	inactive	inactive	inactive	inactive
C[C@@H](NCCCc1cccc(C(F)(F)F)c1)c1cccc2ccccc12	inactive	inactive	inactive	inactive
CSc1ccc(C=O)cc1	inactive	inactive	inactive	inactive
CNCCCC12CCC(c3ccccc31)c1ccccc12	inactive	inactive	inactive	inactive

Structure (SMILES)	Potency [1]	Potency [2]	Potency [3]	Potency [4]
C#C[C@]1(O)CC[C@H]2[C@@H]3CCc4cc(OC)ccc4[C@H]3CC[C@@]21C	inactive	inactive	inactive	inactive
COc1nc(C)nc(NC(=O)NS(=O)(=O)c2ccccc2OCCCl)n1	inactive	inactive	inactive	inactive
CCOc1c(N2CCOCC2)cnn(C)c1=O	inactive	inactive	inactive	inactive
c1cc(-c2ccncc2)ccn1	inactive	inactive	inactive	inactive
C=C1[C@H]2CC[C@@H]3[C@H]2C(C)(C)CCC[C@]13C	inactive	inactive	inactive	inactive
c1ccc(CNCCNCc2ccccc2)cc1	inactive	inactive	inactive	inactive
Cc1oc(-c2ccccc2)nc1CCC(=O)c1ccc(CC2SC(=O)NC2=O)cc1 (stereo not given)	inactive	inactive	inactive	inactive
Cn1c([N+](=O)[O-])cnc1COC(N)=O	inactive	inactive	inactive	inactive
CC/C=C\CCOC(=O)CC	inactive	inactive	inactive	inactive
CC(O)C(CO)C(C)O (stereo not given)	inactive	inactive	inactive	inactive
CC1(C)C(=O)N(Cl)C(=O)N1Cl	inactive	inactive	inactive	inactive
CCCCCCCCCOCC1CO1 (stereo not given)	inactive	inactive	inactive	inactive
NC(=O)CCCCC1CCSS1 (stereo not given)	inactive	inactive	inactive	inactive
O=C1CCCC1	inactive	inactive	inactive	inactive
NCC(=O)CCC(=O)O	inactive	inactive	inactive	inactive
CC1=C(CC(=O)O)c2cc(F)ccc2/C1=C\c1ccc(S(C)=O)cc1 (stereo not given)	inactive	inactive	inactive	inactive
CNS(=O)(=O)c1cc(C(=O)N2CCC(CCN3C4CCC3CC(n3c(C)nc5ccccc53)C4)(c3cccc(F)c3)CC2)c(Cl)cc1F (stereo not given)	8.94 µM (active)	inactive	7.96 µM (active)	inactive
C=CC(=O)OCC1CC2CC1C1CCC(COC(=O)C=C)C21 (stereo not given)	inactive	inactive	inactive	inactive
C[C@]12CC[C@@H]3c4ccc(O)cc4CC[C@H]3[C@@H]1C[C@@H](O)[C@@H]2O	inactive	inactive	inactive	inactive
CCCCN(CCCC)CCCCCCN(CCCC)CCCC	inactive	inactive	inactive	inactive
